This passage reports growth inhibition results from PubChem BioAssay (NCI).

Structures are written as SMILES. About 79,000 compounds went through this panel and 15% of them were active in at least one assay; those are over-represented in the sample as a whole. A number with no mark means an inactive call. The source made the active and inactive calls. Cut-off read from the data, not from the text of the source: active = growth inhibition above about 70%; inactive = the rest.

Test [1] in a line: NCI Yeast Anticancer Drug Screen. Data for the rad50 strain (AID 155).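 Note: 0% = growth of vehicle-only cultures of the same strain.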 The following applies: S. cerevisiae rad50 strain growth inhibition, hits give high values. An outline of the steps:
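Vehicle-treated cultures provide the reference for the growth inhibition reported for compound-exposed, repair-deficient yeast.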

The nature of test [2]: NCI Yeast Anticancer Drug Screen. Data for the mec2-1 strain (AID 157). The following applies: S. cerevisiae mec2-1 strain, hits give high values. An outline of the steps:
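Yeast mec2-1 mutant treated with compound. Readout: growth inhibition vs vehicle controls.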

Test [3] can be described thus: NCI Yeast Anticancer Drug Screen. Data for the sgs1 mgt1 strain (AID 161).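 Note: 0% = growth of cultures given vehicle only.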 The following applies: S. cerevisiae sgs1 mgt1 strain, hits give high values. An outline of the steps: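 Inhibition of yeast growth, normalised to vehicle-treated controls, is reported for a strain bearing genetic alterations in DNA damage repair.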
The nature of test [4]: NCI Yeast Anticancer Drug Screen. Data for the cln2 rad14 strain (AID 165).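 Note: 0% = growth equal to vehicle treated cultures.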 The following applies: S. cerevisiae cln2 rad14 strain, hits give high values. An outline of the steps: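 cln2 rad14 yeast strain; compound exposure; growth inhibition read vs vehicle controls.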
A short description of test [5]: NCI Yeast Anticancer Drug Screen. Data for the bub3 strain (AID 167). The following applies: S. cerevisiae bub3 mutant strain, hits give high values. An outline of the steps: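 Mutant yeast screening strain plus compound; vehicle-treated cultures serve as the 0% inhibition reference.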
A short description of test [6]: NCI Yeast Anticancer Drug Screen. Data for the mlh1 rad18 strain (AID 175). The following applies: S. cerevisiae mlh1 rad18 strain growth inhibition, hits give high values. An outline of the steps:
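Yeast w/ defined DNA-repair lesions; compound exposure; growth vs vehicle controls → % inhibition.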

Where [7] appears, read: at 5.0 µM (retest, dose inferred, filed as 0.5).
Setting [8] is: at 50.0 µM (retest, dose inferred, filed as 5.0).

Regarding `CCCN(CCC)c1ccc(Cc2ccc(N(CCC)CCC)cc2N)c(N)c1`, the growth inhibition in test [1] (setting [7]) is -3%; in test [1] (setting [8]), 96% (active); in test [1] (at 50.0 µM) it was 97.8% (active); in test [2] (setting [7]), -5%; in test [2] (setting [8]) it was 98% (active); in test [2] (at 50.0 µM), 98.3% (active). Further, the growth inhibition was -6% in test [3] (setting [7]); 99% (active) in test [3] (setting [8]); 44.5% in test [3] (at 50.0 µM); -1% in test [4] (setting [7]); 91% (active) in test [4] (setting [8]); 97% (active) in test [4] (at 50.0 µM). In addition, the growth inhibition in test [5] (setting [7]) was -1%; in test [5] (setting [8]) it was 96% (active); in test [5] (at 50.0 µM), 96.8% (active); in test [6] (setting [7]), -5%; in test [6] (setting [8]), 95% (active); in test [6] (at 50.0 µM), 98.1% (active).

Consider `CC12C(=O)N(CC(=O)O)C(=O)C1(C)C1c3ccccc3C2c2ccc3ccccc3c21` (configuration not stated), for which the growth inhibition in test [1] (setting [7]) is 7%; in test [1] (setting [8]), 97% (active); in test [1] (at 50.0 µM), 98.7% (active); in test [2] (setting [7]), 1%; in test [2] (setting [8]) it was 98% (active); in test [2] (at 50.0 µM), 95.9% (active). In addition, the growth inhibition was 2% in test [3] (setting [7]); 98% (active) in test [3] (setting [8]); 99% (active) in test [3] (at 50.0 µM); -8% in test [4] (setting [7]); 99% (active) in test [4] (setting [8]); 99% (active) in test [4] (at 50.0 µM). For the same molecule, the growth inhibition is 1% in test [5] (setting [7]); 96% (active) in test [5] (setting [8]); 95.6% (active) in test [5] (at 50.0 µM); 0% in test [6] (setting [7]); 98% (active) in test [6] (setting [8]); 95.8% (active) in test [6] (at 50.0 µM).

On to `Cc1cnc(C#N)c(C#N)n1`, for which the growth inhibition was 2% in test [1] (setting [7]); 10% in test [1] (setting [8]); 35.6% in test [1] (at 50.0 µM); -1% in test [2] (setting [7]); 8% in test [2] (setting [8]); 5.9% in test [2] (at 50.0 µM). For the same molecule, the growth inhibition is 2% in test [3] (setting [7]); 7% in test [3] (setting [8]); 9.95% in test [3] (at 50.0 µM); 0% in test [4] (setting [7]); 7% in test [4] (setting [8]); 12.2% in test [4] (at 50.0 µM). The growth inhibition in test [5] (setting [7]) was -1%; in test [5] (setting [8]), -1%; in test [5] (at 50.0 µM) it was 13.2%; in test [6] (setting [7]), -3%; in test [6] (setting [8]), 3%; in test [6] (at 50.0 µM) it was 18.1%.

Take `O=C(O)/C=C/C(=O)Nc1cccc2c1C(=O)c1ccccc1-2`: the growth inhibition was 18% in test [1] (setting [7]); 89% (active) in test [1] (setting [8]); 92.3% (active) in test [1] (at 50.0 µM); -18% in test [2] (setting [7]); 93% (active) in test [2] (setting [8]); 97.9% (active) in test [2] (at 50.0 µM). Moreover, the growth inhibition in test [3] (setting [7]) was 35%; in test [3] (setting [8]) it was 95% (active); in test [3] (at 50.0 µM), 97.3% (active); in test [4] (setting [7]), 8%; in test [4] (setting [8]), 96% (active); in test [4] (at 50.0 µM), 89.7% (active). Further, the growth inhibition in test [5] (setting [7]) is 17%; in test [5] (setting [8]), 93% (active); in test [5] (at 50.0 µM), 95.9% (active); in test [6] (setting [7]), 34%; in test [6] (setting [8]), 97% (active); in test [6] (at 50.0 µM) it was 96.1% (active).

`C/C=C/CSc1cc(NC(=S)c2ccsc2C)ccc1Cl`: the growth inhibition is -6% in test [1] (setting [7]); 83% (active) in test [1] (setting [8]); 88.2% (active) in test [1] (at 50.0 µM); -1% in test [2] (setting [7]); 82% (active) in test [2] (setting [8]); 85.8% (active) in test [2] (at 50.0 µM). Further, the growth inhibition in test [3] (setting [7]) is 43%; in test [3] (setting [8]), 88% (active); in test [3] (at 50.0 µM), 91.2% (active); in test [4] (setting [7]), -19%; in test [4] (setting [8]), 80% (active); in test [4] (at 50.0 µM) it was 84.3% (active). The growth inhibition is -2% in test [5] (setting [7]); 88% (active) in test [5] (setting [8]); 88.6% (active) in test [5] (at 50.0 µM); 6% in test [6] (setting [7]); 89% (active) in test [6] (setting [8]); 86.8% (active) in test [6] (at 50.0 µM).

As to `CCC(=O)Nc1ccc(NC(C)=O)cc1`, the growth inhibition in test [1] (setting [7]) was -6%; in test [1] (setting [8]), -9%; in test [1] (at 50.0 µM), -17.6%; in test [2] (setting [7]), -9%; in test [2] (setting [8]) it was 1%; in test [2] (at 50.0 µM) it was -6.9%. Also, the growth inhibition was -5% in test [3] (setting [7]); 6% in test [3] (setting [8]); -8.65% in test [3] (at 50.0 µM); 6% in test [4] (setting [7]); -16% in test [4] (setting [8]); -11.6% in test [4] (at 50.0 µM). Moreover, the growth inhibition in test [5] (setting [7]) is -10%; in test [5] (setting [8]), -3%; in test [5] (at 50.0 µM), 23.2%; in test [6] (setting [7]) it was -8%; in test [6] (setting [8]), -28%; in test [6] (at 50.0 µM), -8.9%.

For `O=[N+]([O-])c1cc2[nH]cnc2c([N+](=O)[O-])c1NCc1ccccc1`, the growth inhibition was 0% in test [1] (setting [7]); 47% in test [1] (setting [8]); 68.5% in test [1] (at 50.0 µM); 0% in test [2] (setting [7]); 29% in test [2] (setting [8]); 34.3% in test [2] (at 50.0 µM). Further, the growth inhibition is -1% in test [3] (setting [7]); 45% in test [3] (setting [8]); 80.5% (active) in test [3] (at 50.0 µM); -2% in test [4] (setting [7]); 34% in test [4] (setting [8]); 24.2% in test [4] (at 50.0 µM). For the same molecule, the growth inhibition was -4% in test [5] (setting [7]); 25% in test [5] (setting [8]); 33.1% in test [5] (at 50.0 µM); -3% in test [6] (setting [7]); 44% in test [6] (setting [8]); 72.5% (active) in test [6] (at 50.0 µM).

Turning to `Clc1nc2cc3nc(Cl)c(Cl)nc3cc2nc1Cl`, the growth inhibition in test [1] (setting [7]) is 18%; in test [1] (setting [8]), 71% (active); in test [1] (at 50.0 µM), 21.2%; in test [2] (setting [7]) it was 24%; in test [2] (setting [8]), 93% (active); in test [2] (at 50.0 µM), 16.3%. Moreover, the growth inhibition was 14% in test [3] (setting [7]); 24% in test [3] (setting [8]); 36.4% in test [3] (at 50.0 µM); 26% in test [4] (setting [7]); 23% in test [4] (setting [8]); 30.1% in test [4] (at 50.0 µM). In addition, the growth inhibition is 17% in test [5] (setting [7]); 30% in test [5] (setting [8]); 15.6% in test [5] (at 50.0 µM); 29% in test [6] (setting [7]); 91% (active) in test [6] (setting [8]); -1.2% in test [6] (at 50.0 µM).

For `O=[N+]([O-])c1cccn2nc(C3OC(CO)C(O)C3O)nc12` (configuration not stated), the growth inhibition in test [1] (setting [7]) was 3%; in test [1] (setting [8]), 13%; in test [1] (at 50.0 µM) it was -11.2%; in test [2] (setting [7]), -3%; in test [2] (setting [8]), -2%; in test [2] (at 50.0 µM), -4.8%. The growth inhibition in test [3] (setting [7]) is 0%; in test [3] (setting [8]), 7%; in test [3] (at 50.0 µM), -14.7%; in test [4] (setting [7]), 3%; in test [4] (setting [8]) it was -4%; in test [4] (at 50.0 µM), 34.4%. For the same molecule, the growth inhibition in test [5] (setting [7]) was 0%; in test [5] (setting [8]) it was -1%; in test [5] (at 50.0 µM), -11.4%; in test [6] (setting [7]), -2%; in test [6] (setting [8]), 3%; in test [6] (at 50.0 µM), -4.65%.
